Data: article PMC5540273 (PLoS ONE, 2017)
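Further: KINOMEscan kinase panel screen.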

What follows are compounds tested on CDK3. Settings: concentration: 1 μM,replicates: in singlicate; n = 1.
`Cc1n[nH]c2ccc(-c3cc(OC[C@@H](N)Cc4ccccc4)cnc3-c3ccoc3)cc12.O=C(O)C(F)(F)F.O=C(O)C(F)(F)F` [GSK507358] was tested, and the “%Inh” value was 0%. In the case of `CC(C)Nc1cc(-c2ccc3c(N)n[nH]c3c2)nc(N)n1` [GSK2221681], the “%Inh” value is reported as 0%. In the case of `CNC(=O)c1ccccc1Sc1ccc2c(/C=C/c3ccccn3)n[nH]c2c1`, the “%Inh” value is reported as 63%. `Cl.Cl.NC[C@H](Cc1ccc(C(F)(F)F)cc1)NC(=O)c1cc(Br)c(-c2ccnc3[nH]ccc23)s1` [GSK1487252] was tested, and the “%Inh” value was 0%. With `Cl.Cl.Nc1nc(-c2ccc3c(N)n[nH]c3c2)cc(N2CCCC(NC(=O)c3ccccc3)C2)n1` (stereo not drawn) [GSK2286775] the “%Inh” value was 16%. For `O=C(NCCCN1CCOC1=O)c1cnc(NCc2cc(Cl)ccc2Cl)nc1NC1CCCC1`, the “%Inh” value was 14%. With `CN(C)CC(O)COc1ccc(Nc2nccc(-c3cnn4nc(N5CCOCC5)ccc34)n2)cc1` (stereo not drawn) [GW767488] the “%Inh” value was 9%. `Cc1ccc(-n2nc(C(C)(C)C)cc2NC(=O)Nc2ccc(OCCN3CCOCC3)c3ccccc23)cc1` [GW839464] was tested, and the “%Inh” value was 11%. In the case of `Cc1cc(C(=O)Nc2ccc(Oc3ccc4nc(NC(=O)C5CC5)cn4n3)cc2)nn1-c1ccccc1`, the “%Inh” value is reported as 39%. For `C=CC(=O)Nc1cc2c(Nc3ccc(F)c(Cl)c3)ncnc2cc1OCCCN1CCOCC1` [GW781483], the “%Inh” value was 0%. For `Cc1cc2cn[nH]c2cc1-c1cccc2c(N)c(C(N)=O)nnc12`, the “%Inh” value was 43%. For `C[C@@H]1CCN(C(=O)CC#N)C[C@@H]1N(C)c1ncnc2[nH]ccc12`, the “%Inh” value was 14%.
